Experimental findings from PubChem BioAssay (EPA / NIEHS) are described below.

Read-out in experiment [1]: Thrombomodulin, THBD (gene 7056)
Nature of the experiment: BSK_CASM3C_Thrombomodulin: BioMAP Diversity Plus: CASM3C Assay for Thrombomodulin Biomarker Activity (AID 2283051).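 Also: thrombomodulin protein level measured by ELISA 24 h after dosing.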 To be noted: primary human coronary artery smooth muscle cells; actives raise or lower the signal.

Read-out in experiment [2]: Tissue Factor, F3 (gene 2152)
Nature of the experiment: BSK_CASM3C_TissueFactor: BioMAP Diversity Plus: CASM3C Assay for Tissue Factor Biomarker Activity (AID 2283052).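 Also: cell surface tissue factor protein level read by ELISA.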 Conditions: primary human coronary artery smooth muscle cells; actives raise or lower the signal.

Read-out in experiment [3]: Interferon-gamma inducible Protein 10 (IP10), CXCL10 (gene 3627)
Nature of the experiment: BSK_hDFCGF_IP10: BioMAP Diversity Plus: hDFCGF Assay for Interferon-gamma inducible Protein 10 (IP10) Biomarker Activity (AID 2283053). To be noted: primary human foreskin fibroblasts; actives raise or lower the signal. Summed up:
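Chemical-treated human skin fibroblasts (primary) were sampled at 24 h for IP-10 by ELISA. Both increases and decreases relative to DMSO were scored.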

Read-out in experiment [4]: Urokinase-type plasminogen activator receptor (uPAR), PLAUR (gene 5329)
Kind of experiment: BSK_CASM3C_uPAR: BioMAP Diversity Plus: CASM3C Assay for Urokinase-type plasminogen activator receptor (uPAR) Biomarker Activity (AID 2283054).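 Also: cell-surface uPAR protein level quantified by ELISA.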 To be noted: primary human coronary artery smooth muscle cells; actives raise or lower the signal.

Read-out in experiment [5]: Vascular cell adhesion molecule 1 (VCAM1), VCAM1 (gene 7412)
Nature of the experiment: BSK_CASM3C_VCAM1: BioMAP Diversity Plus: CASM3C Assay for Vascular cell adhesion molecule 1 (VCAM1) Biomarker Activity (AID 2283055).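 Also: VCAM-1 protein level quantified by ELISA on the cells.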 To be noted: primary human coronary artery smooth muscle cells; actives raise or lower the signal.

Read-out in experiment [6]: Collagen III, COL3A1 (gene 1281)
Nature of the experiment: BSK_hDFCGF_CollagenIII: BioMAP Diversity Plus: hDFCGF Assay for Collagen III Biomarker Activity (AID 2283056). Conditions: primary human foreskin fibroblasts; actives raise or lower the signal. Summed up: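 Human foreskin primary fibroblasts were exposed to test chemicals for 24 h, after which collagen III was quantified by ELISA. Activity was fitted bidirectionally against DMSO as negative control and baseline.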

Read-out in experiment [7]: Interleukin-8 (IL8), CXCL8 (gene 3576)
Kind of experiment: BSK_hDFCGF_IL8: BioMAP Diversity Plus: hDFCGF Assay for Interleukin-8 (IL8) Biomarker Activity (AID 2283058). To be noted: primary human foreskin fibroblasts; actives raise or lower the signal. Put shortly:
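hDFCGF human dermal fibroblasts; 24 h chemical exposure; IL-8 by ELISA; bidirectional curve fit vs DMSO baseline; gain or loss of signal scored.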

A short description of experiment [8]: BSK_hDFCGF_Proliferation: Cell Proliferation Assessment in the BioMAP Diversity Plus: hDFCGF Assay (AID 2283059).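 Also: curves fitted for both rise and fall of signal versus DMSO baseline.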 To be noted: primary human foreskin fibroblasts. Summed up:
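This proliferation readout used SRB total-protein staining of human foreskin fibroblasts […], normalized to DMSO with bidirectional curve fitting.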

Read-out in experiment [9]: Macrophage colony-stimulating factor (MCSF), CSF1 (gene 1435)
Nature of the experiment: BSK_hDFCGF_MCSF: BioMAP Diversity Plus: hDFCGF Assay for Macrophage colony-stimulating factor (MCSF) Biomarker Activity (AID 2283060). To be noted: primary human foreskin fibroblasts; actives raise or lower the signal. Put shortly: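 Human foreskin primary fibroblasts were treated with test chemical for 24 h, and M-CSF was then measured by ELISA. Data were fitted bidirectionally against DMSO as the negative control and activity baseline.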

The nature of experiment [10]: BSK_hDFCGF_SRB: Viability Assessment in the BioMAP Diversity Plus: hDFCGF Assay (AID 2283061).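 Also: cells exposed to compound for 24 h before the read.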 To be noted: primary human foreskin fibroblasts. Put shortly: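 Human foreskin primary fibroblasts were treated with compound and assessed 24 h after dosing. Total protein was measured by sulforhodamine B staining (0.1% SRB after 10% TCA fixation, 560 nm read) as a cytotoxicity marker, with bidirectional fitting against DMSO baseline.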

Read-out in experiment [11]: TIMP metallopeptidase inhibitor 1 (TIMP1), TIMP1 (gene 7076)
Nature of the experiment: BSK_hDFCGF_TIMP1: BioMAP Diversity Plus: hDFCGF Assay for TIMP metallopeptidase inhibitor 1 (TIMP1) Biomarker Activity (AID 2283062). To be noted: primary human foreskin fibroblasts; actives raise or lower the signal. Summed up: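 Primary human foreskin fibroblasts in the hDFCGF system were dosed with compound for 24 h, then TIMP-1 was measured by ELISA. Activity was fitted bidirectionally relative to DMSO control; parallel SRB staining assessed cytotoxicity.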

Read-out in experiment [12]: Monokine induced gamma interferon (MIG), CXCL9 (gene 4283)
Kind of experiment: BSK_hDFCGF_MIG: BioMAP Diversity Plus: hDFCGF Assay for Monokine induced gamma interferon (MIG) Biomarker Activity (AID 2283063). To be noted: primary human foreskin fibroblasts; actives raise or lower the signal. Put shortly: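 ELISA read-out of MIG from primary human dermal fibroblasts 24 h post-dosing. Gain or loss of signal fitted bidirectionally, DMSO as baseline.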

Read-out in experiment [13]: Matrix Metallopeptidase 1 (MMP1), MMP1 (gene 4312)
Nature of the experiment: BSK_hDFCGF_MMP1: BioMAP Diversity Plus: hDFCGF Assay for Matrix Metallopeptidase 1 (MMP1) Biomarker Activity (AID 2283064). To be noted: primary human foreskin fibroblasts; actives raise or lower the signal. Put shortly: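 Human foreskin fibroblasts exposed to chemical for 24 h; MMP1 detected by ELISA, with DMSO as baseline for bidirectional fitting.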

Read-out in experiment [14]: Vascular cell adhesion molecule 1 (VCAM1), VCAM1 (gene 7412)
Kind of experiment: BSK_hDFCGF_VCAM1: BioMAP Diversity Plus: hDFCGF Assay for Vascular cell adhesion molecule 1 (VCAM1) Biomarker Activity (AID 2283065).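 As to AC50: VCAM-1 protein level quantified by ELISA after 24 h chemical exposure.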 To be noted: primary human foreskin fibroblasts; actives raise or lower the signal. Summed up: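 Primary human foreskin fibroblasts (hDFCGF system) were dosed with chemical and VCAM-1 was measured by ELISA 24 h later. Bidirectional curve fitting used DMSO as negative control and activity baseline.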

Read-out in experiment [15]: Plasminogen activator inhibitor-1 (PAI1), SERPINE1 (gene 5054)
Nature of the experiment: BSK_hDFCGF_PAI1: BioMAP Diversity Plus: hDFCGF Assay for Plasminogen activator inhibitor-1 (PAI1) Biomarker Activity (AID 2283066). Conditions: primary human foreskin fibroblasts; actives raise or lower the signal. Summed up: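 Human skin fibroblast cultures receive chemical for 24 h before PAI-1 is measured by ELISA; signal changes are fitted bidirectionally against DMSO-treated wells.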

Read-out in experiment [16]: Intercellular Adhesion Molecule 1 (ICAM1), ICAM1 (gene 3383)
Kind of experiment: BSK_KF3CT_ICAM1: BioMAP Diversity Plus: KF3CT Assay for Intercellular Adhesion Molecule 1 (ICAM1) Biomarker Activity (AID 2283067). Conditions: primary human keratinocytes with fibroblasts; actives raise or lower the signal. Summed up: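 Human keratinocyte plus foreskin fibroblast primary co-culture was exposed to chemical for 24 h. ICAM-1 was then quantified by ELISA, and the data were fit bidirectionally against DMSO as the negative control and baseline.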

Read-out in experiment [17]: Interferon-gamma inducible Protein 10 (IP10), CXCL10 (gene 3627)
Kind of experiment: BSK_KF3CT_IP10: BioMAP Diversity Plus: KF3CT Assay for Interferon-gamma inducible Protein 10 (IP10) Biomarker Activity (AID 2283068). To be noted: primary human keratinocytes with fibroblasts; actives raise or lower the signal. Put shortly: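 Signal is secreted/surface IP-10 by ELISA in a human primary skin co-culture of keratinocytes and foreskin fibroblasts, taken 24 h post-dosing; DMSO served as negative control.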

Experiment [18] is described as follows: BSK_KF3CT_SRB: Viability Assessment in the BioMAP Diversity Plus: KF3CT Assay (AID 2283069).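 Also: fitted for both signal gain and loss against DMSO baseline.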 Conditions: primary human keratinocytes with fibroblasts. Summed up: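 Overt cytotoxicity is assessed as total protein by sulforhodamine B staining in parallel human skin co-cultures at 24 h after dosing. DMSO serves as negative control and baseline.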
Read-out in experiment [19]: Interleukin-1 alpha (IL1a), IL1A (gene 3552)
Kind of experiment: BSK_KF3CT_IL1a: BioMAP Diversity Plus: KF3CT Assay for Interleukin-1 alpha (IL1a) Biomarker Activity (AID 2283070). To be noted: primary human keratinocytes with fibroblasts; actives raise or lower the signal. Summed up:
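Readout is IL-1a level by ELISA, compared bidirectionally with DMSO as baseline. Cells: human keratinocytes co-cultured with foreskin fibroblasts, harvested 24 h post-dose.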

Read-out in experiment [20]: Epidermal growth factor receptor (EGFR), EGFR (gene 1956)
Kind of experiment: BSK_hDFCGF_EGFR: BioMAP Diversity Plus: hDFCGF Assay for Epidermal growth factor receptor (EGFR) Biomarker Activity (AID 2283057). To be noted: primary human foreskin fibroblasts; actives raise or lower the signal. Summed up:
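Cell-based multiplexed assay in primary human foreskin fibroblasts. EGFR is read by ELISA 24 h after treatment and compared with DMSO controls.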

More than one record can exist for a structure, and the calls need not agree. Activity calls are given as the source filed them. The calls were made as follows: active = hit-call score of the fitted dose curve at least 0.9, where 1 is the maximum; inactive = score below 0.9.

Turning to `O=C(O)CCC(F)(F)C(F)(F)C(F)(F)C(F)(F)C(F)(F)F`, the outcome in experiment [1], in [2], in [3], in experiment [4], in experiment [5] and in [6] was inactive. The result in experiment [7], in experiment [8], in [9], in experiment [10], in [11] and in experiment [12] was inactive. Further, the result in experiment [13], in experiment [14], in experiment [15], in experiment [16], in [17] and in experiment [18] was inactive. Moreover, in experiment [19], the outcome was inactive. Further, the figures for the AC50 in experiment [9] and in [13] were 220 nM (active) and 13800 nM (active), respectively.
On to `CCCCC=O`, for which the result in experiment [1], in experiment [2], in [3], in experiment [4], in [5] and in experiment [6] was inactive. Moreover, the result in experiment [20], in experiment [7], in experiment [8], in [9], in experiment [10] and in [11] was inactive. The outcome in experiment [12], in [13], in [14], in [15], in experiment [16] and in experiment [17] was inactive. Also, the outcome in experiment [18] and in experiment [19] was inactive.
Regarding `O=C(c1ccccc1)c1ccccc1`, the outcome in experiment [1], in experiment [2], in experiment [3], in experiment [4], in experiment [5] and in experiment [6] was inactive. For the same compound, the outcome in [7], in experiment [8], in [9], in experiment [10], in [11] and in experiment [12] was inactive. In addition, the result in experiment [13], in experiment [14], in experiment [15], in [16], in [17] and in [18] was inactive. For the same compound, the outcome in experiment [19] was inactive.
Consider `CCCCCCCCCCCCCCCCCC[N+](C)(C)Cc1ccccc1`, for which the AC50 in experiment [1] is 2560 nM (active); in experiment [2], 296 nM (active); in experiment [3] it was 795 nM (active); in experiment [4], 2770 nM (active); in experiment [5], 10000 nM (active); in [6], 355 nM (active). The AC50 was 2520 nM (active) in experiment [7]; 15.6 nM (active) in experiment [8]; 721 nM (active) in [9]; 556 nM (active) in [10]; 553 nM (active) in experiment [11]; 1860 nM (active) in experiment [12]. Further, the AC50 in experiment [13] is 3930 nM (active); in experiment [14], 715 nM (active); in experiment [15], 636 nM (active); in experiment [16], 5580 nM (active); in experiment [17] it was 2540 nM (active); in experiment [18] it was 2620 nM (active). Also, the AC50 in [19] is 4240 nM (active).
Turning to `COc1cc(OC)nc(NC(=O)NS(=O)(=O)Nc2ccccc2C(=O)N(C)C)n1`, the outcome in [1], in experiment [2], in experiment [3], in experiment [4], in experiment [5] and in experiment [6] was inactive. For the same compound, the outcome in experiment [7], in experiment [8], in [9], in experiment [10], in [11] and in [12] was inactive. For the same compound, the result in experiment [13], in experiment [14], in experiment [15], in [16], in experiment [17] and in [18] was inactive. Also, in [19], the result was inactive.
Turning to `CC[N+](CC)(CC)Cc1ccccc1`, the result in [1], in [2], in [3], in experiment [4], in [5] and in [6] was inactive. In addition, the outcome in experiment [7], in experiment [8], in [9], in experiment [10], in [11] and in experiment [12] was inactive. The result in [13], in experiment [14], in [15], in [16], in [17] and in experiment [18] was inactive. Further, the outcome in experiment [19] was inactive.
